Assay results from PubChem BioAssay AID1212 (NMMLSC, 2008).
The source made the active and inactive calls.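 The calls were made as follows: active = blocks over 60% of fluorescent estradiol binding at 10 µM; inactive = the rest.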

Each compound was assayed against G-protein coupled estrogen receptor 1 (Homo sapiens) (UniProt Q99527) (assay: GPR30 competitive binders vs fluorescent estrogen, primary screen, cell-based, Cos7 GPR30-GFP, flow cytometry, 10 µM (AID 1212)). Settings: fluorescent estrogen competition, at 10 µM; stronger effect = higher value.

outcome, inactive:
CC(=O)OC1CC2(C)C(=O)CCC2C2CCc3cc(O)ccc3C12 (stereo unspecified), Cc1oc2ccc(OCC#N)cc2c1C(=O)OC(C)C, CCCCCCc1cc2c3c(c(=O)oc2cc1OCC(=O)O)CCCC3, COc1cccc(C2NCCc3cc(OC)c(OC)cc32)c1 (stereo unspecified), COc1ccc(Oc2ccc3c(c2)c2c4n3CCNC4CCC2)cc1 (stereo unspecified), CC1(C)Cc2[nH]c(=O)c(C(=O)O)cc2CO1

inhibition, inactive:
COc1ccc(NS(=O)(=O)c2ccc3c(c2)[C@H]2C=CC[C@H]2[C@@H](c2ccc(F)cc2)N3)cc1 56%, COc1ccccc1C1Nc2c(C(=O)O)cccc2C2C3CCC(C3)C12 (stereo unspecified) 5%, O=C1CC(c2ccncc2)c2cc3c(cc2N1)OCCO3 (stereo unspecified) 1%, CCOC(=O)c1c(N)sc2c1CC(C)(C)NC2(C)C 10%, CCCCOc1cc(OCCCC)c2c3c(c(=O)oc2c1)CCCC3 34%
